The target of assay [1] is Retinoic acid receptor RXR-alpha (Homo sapiens) (UniProt P19793). Description: qHTS assay to identify small molecule agonists of the RXR signaling pathway (AID 1159527; calls by dose curve; further: nearly all actives have a fitted effect of over 35% in size; further: potency means the concentration at half of the fitted maximal effect). The method in brief: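 Using 9-cis retinoic acid as the reference agonist, chemicals were tested in HEK 293T cells […] for 16 hr; substrate loading lasted 2 hr at room temperature.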
Chain of Retinoic acid receptor RXR-alpha (Homo sapiens) (P19793 whole entry, looked up): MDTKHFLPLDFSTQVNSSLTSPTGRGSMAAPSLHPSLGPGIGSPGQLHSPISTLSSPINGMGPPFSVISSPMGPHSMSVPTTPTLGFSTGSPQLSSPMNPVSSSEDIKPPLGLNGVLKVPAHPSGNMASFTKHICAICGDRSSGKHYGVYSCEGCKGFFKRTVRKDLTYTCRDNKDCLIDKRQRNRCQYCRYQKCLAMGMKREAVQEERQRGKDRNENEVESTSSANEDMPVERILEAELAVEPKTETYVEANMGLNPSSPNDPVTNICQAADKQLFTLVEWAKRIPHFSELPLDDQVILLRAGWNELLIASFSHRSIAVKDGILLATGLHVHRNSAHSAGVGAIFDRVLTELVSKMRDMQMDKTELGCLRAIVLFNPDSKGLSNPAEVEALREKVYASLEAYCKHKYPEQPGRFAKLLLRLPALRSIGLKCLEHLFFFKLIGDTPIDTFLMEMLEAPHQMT

Assay [2] can be described thus: qHTS assay to identify small molecule antagonists of the retinoid acid receptor (RAR) signaling pathway - cell viability counter screen (AID 1159551). Further: nearly all actives have a fitted effect of over 35% in size. A digest of the protocol:
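Cytotoxicity counter screen in C3RL4 cells: 6 h compound exposure with 1 uM retinol (final), viability from cellular ATP by luminescence.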
For orientation: Quantitative high-throughput screening tests each substance at several concentrations.

The nature of assay [3]: qHTS assay to identify small molecule antagonists of the estrogen related receptor (ERR) signaling pathway from Tox21 library - cell viability counter screen (AID 1224834). Further: nearly all actives have a fitted effect of over 30% in size. A digest of the protocol:
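Cytotoxicity of test substances is gauged in the same ERR cells used for the antagonist screen, after 17.5 h of compound treatment at 37 C, by CellTiter-Fluor fluorescence measured after 30 min.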

Assay [4] addresses Luciferin 4-monooxygenase (Photinus pyralis) (UniProt P08659). Description: qHTS assay to identify small molecule inhibitors of firefly luciferase (AID 1224835). Further: series mostly up to about 120 µM; nearly all actives have a fitted effect of over 25% in size. The method in brief: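 Inhibition of purified Photinus luciferase is measured by luminescence. Substrate levels (D-luciferin, ATP) sit at their KM values. Each compound is tested in a concentration series.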
Assay [5] is described as follows: qHTS assay to identify small molecule agonists of the constitutive androstane receptor (CAR) signaling pathway - cell viability counter screen (AID 1224836). Further: series mostly up to about 92 µM; nearly all actives have a fitted effect of over 45% in size. A digest of the protocol: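 23 h treatment, 37 C, 5% CO2. Cell line: HepG2 stably expressing hCAR with a CYP2B6-2.2kb construct. Co-treatment: PK11195, 0.75 uM final. Read-out: CellTiter-Fluor fluorescence intensity.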

Assay [6] is described as follows: qHTS assay to identify small molecule antagonists of the constitutive androstane receptor (CAR) signaling pathway - cell viability counter screen (AID 1224837). Further: series mostly up to about 92 µM; nearly all actives have a fitted effect of over 45% in size. A digest of the protocol: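 Multiplexed cytotoxicity read-out for the CAR antagonist screen: double-stable HepG2-CYP2B6-hCAR cells co-treated with 50 nM CITCO (final) and compound over 15 concentrations, incubated 23 hr, then assessed by CellTiter-Fluor fluorescence.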

The nature of assay [7]: qHTS assay to identify small molecule antagonists of the estrogen related receptor signaling pathway with the pleiotropic PPARgamma coactivator (PGC) from Tox21 10K library - cell viability counter screen (AID 1224840; active means well fitted cell-killing curve with a large enough effect in the repeat runs, not every such curve was filed as active; further: nearly all actives have a fitted effect of over 40% in size). The method in brief:
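Step one, plate 2,000 PGC/ERR cells per well; step two, incubate 6 h at 37 C/5% CO2; step three, pin-transfer compounds; step four, incubate 17.5 h; step five, add CellTiter-Fluor and read fluorescence after 30 min.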

Assay [8] can be described thus: qHTS assay to identify small molecule antagonists of the estrogen related receptor signaling pathway with the pleiotropic PPARgamma coactivator (PGC) from Tox21 10K library (AID 1224841; call rule not given here; further: actives are mostly falling curves and most rising ones were filed inactive; nearly all actives have a fitted effect of over 50% in size; further: potency means the concentration at half of the fitted maximal effect). The method in brief: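 Antagonism in this quantitative HTS is taken from loss of luciferase signal in PGC/ERR cells. Cells (2,000/well) are treated with compounds in DMSO after a 6 h settling period and read by One-Glo luminescence after 18 h.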

Assay [9] is described as follows: qHTS assay to identify small molecule agonists of the estrogen related receptor signaling pathway with the pleiotropic PPARgamma coactivator (PGC) from Tox21 10K library (AID 1224842). Further: nearly all actives have a fitted effect of over 15% in size. A digest of the protocol:
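Luminescence from One-Glo (30 min, room temperature) measured after PGC/ERR cells had 18 h at 37 C with pinned compound (23 nL in DMSO). Cells had been seeded at 2,000 per well and pre-incubated 6 h.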

Assay [10] addresses Nuclear receptor subfamily 1 group I member 3 (Homo sapiens) (UniProt Q14994). Description: qHTS assay to identify small molecule antagonists of the constitutive androstane receptor (CAR) signaling pathway (AID 1224838). Further: nearly all actives have a fitted effect of over 40% in size. The method in brief: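 Compounds were titrated across 15 concentrations onto HepG2 cells double-stably expressing hCAR and a CYP2B6-2.2kb reporter, together with 50 nM CITCO (final). After 24 h at 37 C, luciferase activity was measured by luminescence.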

The target is the same in assay [11]. Description: qHTS assay to identify small molecule agonists of the constitutive androstane receptor (CAR) signaling pathway (AID 1224839). Further: series mostly up to about 92 µM; nearly all actives have a fitted effect of over 15% in size. The method in brief:
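Compounds tested at 15 concentrations on HepG2 cells stably harbouring hCAR and CYP2B6-2.2kb reporter constructs, co-treated with PK11195 (0.75 uM final), 24 h at 37 C; luminescent reporter signal quantified.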

A short description of assay [12]: qHTS assay to identify small molecule antagonists of the retinoic acid receptor (RAR) signaling pathway (AID 1159552; further: nearly all actives have a fitted effect of over 50% in size; further: potency means the concentration at half of the fitted maximal effect). A digest of the protocol:
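Test chemicals and DMSO controls were pin-transferred onto C3RL4 cells a day after seeding; retinol (1 uM final) followed at once. Luminescent reporter output was quantified after 6 hr of co-incubation and 30 min with detection reagent.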

The nature of assay [13]: qHTS assay to identify small molecule agonists of the retinoic acid receptor (RAR) signaling pathway (AID 1159553). The method in brief:
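Agonist activity was scored in C3RL4 cells bearing a retinoic acid response element luciferase construct. Cells were treated with compounds for 6 hr at 37 C, and luciferase signal was measured as luminescence.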

The nature of assay [14]: qHTS assay to identify small molecule agonists of the RXR signaling pathway - cell viability counter screen (AID 1159529). Further: series mostly up to about 77 µM; nearly all actives have a fitted effect of over 50% in size. The method in brief: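 Compounds dissolved in DMSO were pinned onto HEK 293T cells carrying a beta-lactamase reporter under RXR-alpha control and incubated 16 hr. Cytotoxicity was then quantified by CellTiter-Glo luminescence.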

Inconclusive results are not listed. Unmarked numbers belong to inactive results. The source made the active and inactive calls. Unless noted, the call rests on the fitted dose curve; in most records, active means well fitted curve in the direction sought with a large enough effect in the repeat runs; inconclusive means weak or mixed curves; inactive means no such curve, though single readings can be large; an effect the other way counts as inactive or inconclusive.
On the % scale 0 is the no-effect control and ±100 the full control effect.

Chain of Luciferin 4-monooxygenase (Photinus pyralis) (P08659 whole entry, looked up): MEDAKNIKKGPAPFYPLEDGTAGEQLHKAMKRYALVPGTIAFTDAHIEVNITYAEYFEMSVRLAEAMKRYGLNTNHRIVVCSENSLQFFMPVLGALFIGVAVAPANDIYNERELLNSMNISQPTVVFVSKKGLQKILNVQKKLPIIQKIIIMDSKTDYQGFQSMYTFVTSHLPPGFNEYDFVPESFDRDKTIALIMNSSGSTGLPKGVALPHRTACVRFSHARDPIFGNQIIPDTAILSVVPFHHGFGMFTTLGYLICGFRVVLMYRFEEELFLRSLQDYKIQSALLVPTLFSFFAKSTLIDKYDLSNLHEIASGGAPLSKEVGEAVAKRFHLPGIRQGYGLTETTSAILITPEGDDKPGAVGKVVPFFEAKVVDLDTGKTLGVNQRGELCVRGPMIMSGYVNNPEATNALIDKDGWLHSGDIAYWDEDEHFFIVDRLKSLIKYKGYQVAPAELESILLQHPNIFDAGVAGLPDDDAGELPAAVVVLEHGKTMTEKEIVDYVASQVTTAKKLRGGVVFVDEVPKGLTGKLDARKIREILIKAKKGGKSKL
Chain of Nuclear receptor subfamily 1 group I member 3 (Homo sapiens) (Q14994 whole entry, looked up): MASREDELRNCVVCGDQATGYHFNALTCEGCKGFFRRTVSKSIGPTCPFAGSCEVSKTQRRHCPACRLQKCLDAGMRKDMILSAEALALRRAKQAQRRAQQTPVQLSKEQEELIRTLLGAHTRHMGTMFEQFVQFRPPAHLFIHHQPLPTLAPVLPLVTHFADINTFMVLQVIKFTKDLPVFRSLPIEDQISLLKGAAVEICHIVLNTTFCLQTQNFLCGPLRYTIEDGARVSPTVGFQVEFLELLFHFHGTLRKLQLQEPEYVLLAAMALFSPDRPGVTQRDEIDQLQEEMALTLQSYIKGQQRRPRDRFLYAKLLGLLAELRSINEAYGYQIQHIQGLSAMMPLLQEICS

Take `c1ccc2cnncc2c1`: the Potency result in [1], in [3], in assay [4] and in assay [9] was “inactive” each time. Also, the compound was called inactive in [2], in assay [5], in assay [6] and in assay [7]. Moreover, the Potency in assay [8] is 27.4 µM (active).
Consider `CC(C)=CC(=O)O`, for which the Potency result in assay [1], in assay [3], in [4], in assay [10] and in assay [11] was “inactive” in each case. The call in [2], in assay [5], in assay [6] and in assay [7] was inactive.
As to `C1COCCO1`, the Potency result in assay [1], in assay [3], in [4], in assay [8] and in assay [9] was “inactive” throughout. In addition, the compound was classed as inactive in assay [2], in [5] and in [7].
`Cc1c(C)n(CCN(C)C)c2ccc(C(=O)OCCN(C)C)cc12`: the Potency entry in [1], in [12], in assay [13], in [4], in assay [11] and in assay [9] was “inactive” each time. Further, the compound was classed as inactive in assay [2].
For the compound `O=C(O)/C=C/c1ccc(Cn2ccnc2)cc1`, the Potency result in assay [1], in assay [3] and in assay [4] was “inactive” in each case. Also, the compound was classed as inactive in assay [2], in assay [5] and in assay [7].
As for `C=CC(=O)OCCCCCC`, the Potency result in assay [1] and in assay [3] was “inactive” in each case. In addition, the result in assay [5], in assay [6] and in assay [7] was inactive.
Take `O=C(O)Cc1cc(I)c(Oc2cc(I)c(O)c(I)c2)c(I)c1`: the results for the Potency in assay [1] and in assay [12] were 15.2 µM (active) and 42.4 µM (active), respectively. In addition, the Potency entry in [13], in [3], in assay [10] and in [11] was “inactive” in each case. Moreover, the outcome in [5], in [6] and in assay [7] was inactive.
Take `CCCCN(CCO)CCO`: the Potency result in [1], in [4], in [11], in [8] and in assay [9] was “inactive” throughout. Besides, the compound was called inactive in assay [2], in [5], in assay [6] and in [7].
For the compound `CCN1CCN(c2cc3c(cc2F)c(=O)c(C(=O)O)cn3C2CC2)CC1`, the Potency result in assay [1], in assay [4], in [10] and in assay [11] was “inactive” throughout. Besides, the compound was called inactive in assay [2], in assay [6] and in assay [7].
Turning to `CC12CCC(CC1=O)C2(C)C` (configuration not stated), the Potency result in assay [1], in assay [12], in [13], in [3], in assay [4] and in [10] was “inactive” in each case. Besides, the Potency entry in assay [11], in [8] and in [9] was “inactive” throughout. Moreover, the call in assay [5], in assay [6] and in assay [7] was inactive.
Regarding `C1CCCCCCCCCCC1`, the activation is 0.57% [at 15.8 µM] in assay [1] and 0.749% [at 19 µM] in assay [9]. Further, the viability change, negative = cytotoxic in assay [3] is 0.43% [at 19 µM]; in assay [5], -17.1% [at 19 µM]; in assay [7] it was 11% [at 19 µM]. Moreover, the activity change, negative = inhibition in assay [4] is -7.22% [at 23.6 µM]. The activity change, negative = cytotoxicity in assay [6] was -6.25% [at 19 µM].
`COc1cc(CCC(C)=O)ccc1O`: the Potency result in assay [14], in assay [12], in assay [13], in assay [3], in [4] and in assay [10] was “inactive” in each case. In addition, the Potency result in [11], in assay [8] and in [9] was “inactive” in each case. Further, the call in assay [2], in assay [5], in assay [6] and in assay [7] was inactive.
As to `O=c1[nH]c2ccccc2c(=O)n1CCCl`, the Potency result in assay [1], in assay [3], in assay [4], in [11], in assay [8] and in assay [9] was “inactive” throughout. Also, the result in assay [5], in assay [6] and in assay [7] was inactive.
In the case of `Cc1ccc(N)cc1[N+](=O)[O-]`, the Potency result in [1], in [4], in assay [10] and in assay [11] was “inactive” throughout. In addition, the compound was called inactive in assay [5], in assay [6] and in assay [7].
